The source of these data is PubChem BioAssay (Tox21).

The nature of assay [1]: qHTS assay to identify small molecule agonists of the hypoxia (HIF-1) signaling pathway - cell viability counter screen (AID 1224844; calls by dose curve; note: nearly all actives have a fitted effect of over 50% in size; note: potency is the fitted concentration of half-maximal effect). The method in brief:
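HRE-bla ME-180 cells in medium with 0.5% dialyzed FBS were preincubated 5 hrs at 37C, exposed to compounds for 17 hrs, then viability was read as CellTiter-Glo luminescence after 30 min at room temperature, in the reporter wells.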
On the technique in general: qHTS replaces the single test concentration by a dilution series.

The nature of assay [2]: qHTS assay to identify small molecule agonists of H2AX (AID 1224845; active = well fitted activation curve with a large enough effect in the signal ratio in the repeat runs, not every such curve was filed as active; the % refers to the signal ratio; note: potency is the fitted concentration of half-maximal effect). The method in brief: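 Phospho-H2AX Ser139 measured by HTRF (ex 320 nm; em 665 and 620 nm) after 24 hr antibody incubation. Compounds, 15 concentrations, 0.76% DMSO, were applied to CHO-K1 cells for 3hr at 37C before lysis.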
Assay [3] in a line: qHTS assay to identify small molecule agonists of H2AX - cell viability counter screen (AID 1224847; calls by dose curve; note: nearly all actives have a fitted effect of over 30% in size; note: potency is the fitted concentration of half-maximal effect; for activity change, negative = cytotoxicity: top concentration of the series differs between compounds). The method in brief:
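Viability of CHO-K1 (wild type) cells after 3 hr compound exposure was measured by CellTiter-Glo luminescence.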

A short description of assay [4]: qHTS assay to identify small molecule antagonists of the estrogen related receptor (ERR) signaling pathway from Tox21 library (AID 1224848). Note: nearly all actives have a fitted effect of over 50% in size. Note: potency is the fitted concentration of half-maximal effect. The method in brief:
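Antagonist-mode screen of the Tox21 10K library in an NTP-provided ERR reporter cell line; 18 h compound exposure at 37 C, luminescence measured with ONE-Glo.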

Assay [5] is described as follows: qHTS assay to identify small molecule agonists of the estrogen related receptor (ERR) signaling pathway from Tox21 library (AID 1224849; calls by dose curve; note: nearly all actives have a fitted effect of over 15% in size). As to conditions: ERR reporter cell line, ONE-Glo luciferase, 18 h. The method in brief:
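ERR reporter cell line (NTP) seeded, rested 6 h at 37 C/5% CO2, then pinned with Tox21 compounds in DMSO. After 18 h at 37 C, ONE-Glo luciferase luminescence was read following 30 min at room temperature.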

Assay [6] is described as follows: qHTS RealTime-Glo MT Cell Viability Assay in HepG2 cells - 24 hour (AID 1224867). Note: nearly all actives have a fitted effect of over 50% in size. The method in brief: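 Cell number in HepG2 cultures estimated from NanoLuc luminescence generated by metabolic reduction of a prosubstrate by living cells. The homogeneous, nonlytic format allowed repeated reads at 0, 8, 16, 24, 32 and 40 h of compound exposure.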
Assay [7] can be described thus: qHTS RealTime-Glo MT Cell Viability Assay in HEK293 cells - 32 hour (AID 1224868). For activity change, negative = cytotoxic: top concentration of the series differs between compounds. Note: nearly all actives have a fitted effect of over 50% in size. Note: potency is the fitted concentration of half-maximal effect. The method in brief:
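Homogeneous bioluminescent viability format in HEK293 cells (600 cells/well). Following 5 h at 37 C/5% CO2, 23 nL compound was pintooled; the signal was measured repeatedly during 40 h incubation.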

The nature of assay [8]: qHTS RealTime-Glo MT Cell Viability Assay in HepG2 cells - 40 hour (AID 1224870). Note: nearly all actives have a fitted effect of over 50% in size. Note: potency is the fitted concentration of half-maximal effect. In outline:
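Real-time viability: cells seeded at 600 per well together with NanoLuc and cell-permeant prosubstrate, compounds added after 5 h incubation. Luminescence tracked at 0, 8, 16, 24, 32 and 40 h of exposure.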

The nature of assay [9]: A CellTox Green Cytotoxicity Assay to monitor cytotoxicity in HEK293 cells - 0 hour (AID 1224869). Note: nearly all actives have a fitted effect of over 50% in size. Note: potency is the fitted concentration of half-maximal effect. The method in brief: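 HEK293 cells premixed with CellTox Green dye were seeded at 600 cells/well and left 5 h at 37 C/5% CO2 before pin transfer of 23 nL compound in DMSO. Fluorescence from dye bound to dead-cell DNA was read during 40 h treatment.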
Assay [10] can be described thus: qHTS assay to identify small molecule agonists of the hypoxia (HIF-1) signaling pathway (AID 1224846; active = well fitted activation curve with a large enough effect in the signal ratio in the repeat runs, not every such curve was filed as active; the % refers to the signal ratio). The method in brief: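 HRE-bla ME-180 cells (beta-lactamase reporter under hypoxia response element) were plated at 2,000 cells/well in medium with 0.5% dialyzed FBS, rested 5 hrs, then given compounds in DMSO for 17 hrs at 37C, 5% CO2. Reporter induction was read with CCF4-AM FRET substrate.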

Values joined by “and” are separate entries in the source; they are usually repeats but may differ in a detail not shown here. Identical values can stand only once. Unmarked numbers belong to inactive results. Inconclusive results are not listed. Active and inactive are the calls of the source. Unless noted, calls come from the whole dose curve; as a rule, active = well fitted curve in the direction sought with a large enough effect in the repeat runs; inconclusive = weak or mixed curves; inactive = no such curve, though single readings can be large; an effect the other way counts as inactive or inconclusive.
% is set by controls: 0 for no effect and ±100 for the full control effect.

Consider `CC(N=C(NC#N)Nc1ccncc1)C(C)(C)C` (stereo not given), for which the Potency result in assay [1], in [2], in assay [3], in [4], in assay [6] and in assay [7] was “inactive” throughout. The Potency result in assay [8] is “inactive”. Besides, the activity change, positive = activation in assay [5] (at 42.5 µM (top of the series)) was -15.5%.

As for `Cc1cc(-n2nc3ccc(Cl)cc3n2)c(O)c(C(C)(C)C)c1`, the Potency result in [1], in [2], in assay [3], in [4], in assay [6] and in assay [7] was “inactive” each time. In addition, in [5] (at 42.5 µM (top of the series)), the activity change, positive = activation was 2.34%.

Regarding `Cc1c2ccccc2c(C)c2c1ccc1ccccc12`, the Potency entry in assay [1], in assay [2], in assay [3], in assay [6] and in assay [8] was “inactive” in each case. The Potency in assay [4] was 30.3 µM (active) and 61.1 µM (active); in [7], 43.2 µM (active) and 24.5 µM (active). Also, the activity change, positive = activation in assay [5] (at 92.4 µM (top of the series)) is -83.3% and -76.1%.

Consider `C=C(CC)C(=O)c1ccc(OCC(=O)O)c(Cl)c1Cl`, for which the Potency is 19.4 µM (active) and 21.3 µM (active) in [1]; 68.1 µM (active) in assay [4]. Besides, the Potency result in [2], in [6], in assay [7], in assay [9] and in [8] was “inactive” each time. In addition, the activity change, positive = activation in [5] (at 42.5 µM (top of the series)) was -17.8%; in [5] (at 92.4 µM (top of the series)), -55%.

Regarding `O=C(O)CN(CCN(CC(=O)O)CC(=O)O)CC(=O)O`, the activity change, negative = cytotoxicity is -5.67% [at 2.72 µM] in assay [1], -5.08% [at 5.43 µM] in assay [3] and 3.3% [at 2.72 µM] in assay [6]. For the same molecule, the Potency in assay [2] was 4.52 µM (active); in assay [9] it was 1.96 µM (active). Also, the activity change, negative = cytotoxic is 9.19% [at 2.72 µM] in [7] and 12.4% [at 2.72 µM] in [8].

Consider `O=C1NC(=O)[C@@H]2CC=CC[C@H]12`, for which the Potency in assay [1] is 19.5 µM (active). Moreover, the Potency entry in assay [2], in assay [3], in [4], in assay [6], in [7] and in assay [9] was “inactive” each time. Further, the Potency result in assay [8] was “inactive”. In addition, the activity change, positive = activation in assay [5] (at 92.4 µM (top of the series)) was -12.4%.

Consider `CCCCCC(C)OC(=O)COc1ccc(Cl)c2cccnc12` (stereo not given), for which the Potency entry in [1], in assay [2], in [10], in assay [6], in [7] and in assay [9] was “inactive” each time. In addition, in assay [8], the Potency entry was “inactive”.

On to `c1ccc(C(O[C@@H]2CCCN(CCc3ccc4c(c3)OCO4)C2)c2ccccc2)cc1`, for which the Potency result in [1], in assay [2], in [10], in assay [6] and in [9] was “inactive” in each case.

As for `CC(=O)Oc1cc2c(s1)CCN(C(C(=O)C1CC1)c1ccccc1F)C2` (stereo not given), the Potency result in assay [1], in assay [10], in assay [3], in [4], in assay [6] and in assay [7] was “inactive” each time. The Potency result in assay [9] and in assay [8] was “inactive” in each case. For the same molecule, in [5] (at 42.5 µM (top of the series)), the activity change, positive = activation is -6.5%.

Consider `Nc1ccc(NCCO)c([N+](=O)[O-])c1`, for which the Potency result in assay [1], in assay [10], in assay [4], in [6], in assay [7] and in assay [9] was “inactive” each time. Besides, the Potency entry in assay [8] is “inactive”. Also, the Potency in assay [3] was 80 µM (active). Moreover, the activity change, positive = activation in [5] (at 92.4 µM (top of the series)) was -17.2%.

For `Nc1nc2c(ncn2COCCO)c(=O)[nH]1`, the Potency result in assay [1], in [10], in assay [3], in assay [4], in assay [6] and in assay [7] was “inactive” each time. Further, the Potency result in assay [9] and in assay [8] was “inactive” throughout. Moreover, the activity change, positive = activation in [5] (at 42.5 µM (top of the series)) is -1.87%.

As to `CCCCCCCCCCCC(=O)OCC(C)OC(=O)CCCCC(=O)O` (stereo not given), the Potency entry in assay [1], in assay [2], in assay [3], in assay [4], in assay [6] and in assay [9] was “inactive” throughout. Further, the Potency result in assay [8] is “inactive”. In addition, in assay [5] (at 42.5 µM (top of the series)), the activity change, positive = activation is -2.88%.

For `CC(CCc1ccccc1)NCC(O)c1ccc(O)c(C(N)=O)c1` (stereo not given), the Potency entry in assay [1], in assay [2], in assay [3], in [6] and in assay [8] was “inactive” in each case.

`O=C1CCCCCCCCCCCCCCCO1`: the Potency result in [1], in [10], in [3], in [4], in [6] and in assay [7] was “inactive” throughout. In addition, the Potency result in assay [8] was “inactive”. Also, the activity change, positive = activation in assay [5] (at 92.4 µM (top of the series)) is -5.05%. In [9], the Potency is 24.5 µM (active).

For `Cc1cc(C(C#N)c2ccc(Cl)cc2)c(Cl)cc1NC(=O)c1cc(I)cc(I)c1O` (stereo not given), the Potency result in [1], in [2], in [6], in [7] and in assay [9] was “inactive” in each case. The Potency in [4] was 26.6 µM (active). In [5] (at 42.5 µM (top of the series)), the activity change, positive = activation is -52.3%.

Take `O=[N+]([O-])c1ccc(O)cc1C(F)(F)F`: the Potency entry in [1], in assay [2], in assay [6] and in [9] was “inactive” throughout. Besides, the results for the Potency in [4] and in assay [7] were 6.11 µM (active) and 34.7 µM (active), respectively. Besides, in [5] (at 92.4 µM (top of the series)), the activity change, positive = activation is -63.3%.

Take `Fc1ccc(C(c2ccc(F)cc2)N2CCNCC2)cc1`: the Potency entry in assay [1], in assay [2], in assay [3], in assay [6], in [9] and in [8] was “inactive” throughout.

Regarding `[Cu+]`, the Potency result in assay [1], in assay [2] and in [9] was “inactive” each time. Further, the Potency in [8] is 34.7 µM (active).

Regarding `Cc1nc2n(c(=O)c1CCN1CCC(c3noc4cc(F)ccc34)CC1)CCCC2`, the Potency result in assay [1], in assay [2], in [3], in [6], in assay [9] and in [8] was “inactive” in each case. In [7], the Potency is 3.79 µM (active).
